The values below come from PubChem BioAssay.

Several values for one entry are separate records, joined by “and”; a condition that tells them apart may be missing. Identical values can stand only once. Records with an inconclusive call do not appear. For some of these results: Entries with a potency or affinity are not part of this list. Activity calls are given as the source filed them. Unless noted, how the calls were made is not given here.

A short description of experiment [1]: polyglutamine-triggered caspase-3 activation inhibitors, cell-based (AID 1583). The settings on record: polyglutamine-induced caspase-3 activation, cell assay; stronger effect = higher value;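 tested at 10 µM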.
Experiment [2] in a line: suppressors of polyQ aggregation in yeast, 75Q-TubU reporter (AID 1593). The settings on record: Yeast 75Q polyglutamine aggregation reporter.
Experiment [3] is described as follows: rescue of polyQ-huntingtin neuronal dysfunction in worms, whole organism, C. elegans mechanosensory neurons, N-terminal huntingtin (AID 1599). The conditions noted are these: touch response, stronger effect = higher value.
Experiment [4] can be described thus: inhibitors of mitochondrial cytochrome c release, biochemical, purified mitochondria (AID 1603).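 Further: mouse liver mitochondria challenged with calcium chloride; signal normalized to the plate average as 100%.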 The conditions noted are these: stronger effect = lower value.
Experiment [5] in a line: inhibitors of polyQ protein aggregation (AID 1604). The conditions noted are these: polyglutamine-induced protein aggregation inhibition assay; stronger effect = higher value; tested at 2.5 µM.
The nature of experiment [6]: enhancers of glutamate uptake in motor neurons, MN-1 cell line (AID 1612).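 Further: tested at 1 µM final; 0% = mean of DMSO vehicle wells on each plate; positive means more glutamate uptake than control and negative means less.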 The conditions noted are these: MN-1 motor neuron cells, stronger effect = higher value.
The nature of experiment [7]: suppressors of polyglutamine aggregation in yeast, 75Q-TubH (AID 1616). The settings on record: S. cerevisiae 75Q-TubH polyglutamine aggregation suppression; stronger effect = higher value.
Experiment [8] in a line: hESC survival regulators, cell-based (AID 493140).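 Further: cells exposed to compounds for four days before counting.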 The conditions noted are these: human embryonic stem cell survival screen; stronger effect = higher value.
The nature of experiment [9]: Cy5 fluorescence interference with SSB-bound oligo, artefact control for HCV NS3 helicase inhibitor project, biochemical, NIH Clinical Collection, E. coli SSB (AID 743268).
The subject of experiment [10] is Hepatitis C virus NS3 helicase. Nature of the experiment: HCV NS3 helicase inhibitors, primary screen, biochemical, fluorescence polarization, NIH Clinical Collection (AID 743270). The settings on record: NS3 helicase binding to Cy5-dT15 DNA, stronger effect = higher value, concentration not given here.
Experiment [11] deals with 6-phosphogluconate dehydrogenase, decarboxylating (Homo sapiens) (UniProt P52209). Put plainly: 6PGD enzyme inhibitors, primary screen, biochemical, human, recombinant enzyme, NADPH absorbance (AID 1159550;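 active means at least 20% inhibition of 6-phosphogluconate dehydrogenase activity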). The conditions noted are these: recombinant 6PGD, NADPH absorbance 341 nm; at 10 µM; stronger effect = higher value.
Experiment [12] in a line: differential killing of epithelial or mesenchymal cells, primary screen, imaging, PC-3E GFP, TEM4-18 mCherry, co-culture (AID 1345086;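 active means compounds killing one labelled cell type while sparing the other, by normalised counts and ratio limits, not self-fluorescent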;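 on all read-outs here: cells exposed to compound for 72 h before imaging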;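 on red/green cell ratio (normalised): normalised mesenchymal count divided by normalised epithelial count so high means epithelial killing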). The settings on record: imaging cell counts, at 1 µM; for red/green cell ratio (normalised): actives lie on both sides, counts scaled to control wells, 1 = unselective.
For experiment [13], the target named is NAD(+) hydrolase SARM1 (Homo sapiens) (UniProt Q6SZW1). Put plainly: SARM1 TIR NADase inhibitors, cell lysate, NAD-Glo luminescence (AID 1508614;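 active means compound whose remaining NAD level is above about 45 nM, limit read from the data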). The conditions noted are these: SAM-TIR HEK293T lysate NADase, at 1 µM, stronger effect = higher value.
For experiment [14], the target named is Mitogen-activated protein kinase 7 (Homo sapiens) (UniProt Q13164). Put plainly: ERK5 transactivation activators in reporter cells, primary screen, cell-based, HTS (AID 1508626;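 active means luciferase signal above three times the same-plate solvent-only control wells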;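 further: luciferase driven by Gal4-ERK5 fusion binding five Gal4 sites before minimal TATA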). The settings on record: HeLa Gal4-ERK5 transactivation, 18 h, at 5 µM, stronger effect = higher value.
The nature of experiment [15]: SU-DIPG-VI glioma cell viability, MIPE4.0 library, CellTiter-Glo luminescence, qHTS (AID 1347066; cut-off not given, nearly all actives have AC50 up to about 30 µM;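 further: cells exposed to compound for 48 hours before readout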). The settings on record: CellTiter-Glo ATP luminescence.
Experiment [16] in a line: survival rescue of mitochondrial mutant cells in low glucose, primary screen, MELAS cybrids, Rieske KO mouse fibroblasts, CellTiter-Glo (AID 1508586;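 active means mean z-score across replicates of 1.96 or higher in either the MELAS or the Rieske mutant cell line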;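 further: z relative to plate mean and SD of compound and empty wells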).
A short description of experiment [17]: viability rescue of complex I mutant cybrids, primary screen, cell-based, galactose medium, ATP luminescence (AID 1645843;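 active means z-score of at least 1.8 in each of two replicates, scored against plate mean and spread of sample wells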;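 further: positive z means more ATP and so rescue of galactose-driven cybrid death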). The conditions noted are these: complex I mutant cybrid cells, 72 h, stronger effect = higher value.
Experiment [18] can be described thus: sensitizers of A549 cells to miR-34 induction, primary screen, imaging, A549 dox-inducible miR-34, nuclei and caspase counts (AID 1347080;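 active means compounds whose cell count with miR-34 switched on is under 0.7 times the count with it off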). The settings on record: A549 miR-34 inducible, Hoechst nuclei count, 48 h.
Experiment [19] in a line: liver-stage malaria parasite growth inhibition, primary screen, cell-based, HepG2, luciferase luminescence, HepG2 viability (AID 624349; in the data active means parasite load remaining mostly below about 12%, no sharp cut-off; inactive means mostly above about 10%;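 further: 100% = mean of DMSO negative control wells on the same plate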). The conditions noted are these: P. berghei liver stage in HepG2, luciferase luminescence, concentration not given here; parasite load remaining: stronger effect = lower value; viability: measured here: HepG2 viability without parasites.
The mark [20] stands for this setting: measured here: epithelial PC-3E GFP cell survival.
[21] abbreviates: measured here: mesenchymal TEM4-18 mCherry cell survival.
The mark [22] stands for this setting: MELAS cybrid survival, CellTiter-Glo 48 h, stronger effect = higher value.
Where [23] appears, read: Rieske KO mouse fibroblast survival, CellTiter-Glo 72 h.
The mark [24] stands for this setting: stronger effect = lower value, cell number ratio, induced over uninduced.
Setting [25] is: measured here: relative caspase fold change +Dox/-Dox.
Setting [26] is: measured here: total cells with miR-34 induction, stronger effect = lower value.
Where [27] appears, read: measured here: total cells without miR-34 induction.

Chain of 6-phosphogluconate dehydrogenase, decarboxylating (Homo sapiens) (P52209 whole entry, looked up): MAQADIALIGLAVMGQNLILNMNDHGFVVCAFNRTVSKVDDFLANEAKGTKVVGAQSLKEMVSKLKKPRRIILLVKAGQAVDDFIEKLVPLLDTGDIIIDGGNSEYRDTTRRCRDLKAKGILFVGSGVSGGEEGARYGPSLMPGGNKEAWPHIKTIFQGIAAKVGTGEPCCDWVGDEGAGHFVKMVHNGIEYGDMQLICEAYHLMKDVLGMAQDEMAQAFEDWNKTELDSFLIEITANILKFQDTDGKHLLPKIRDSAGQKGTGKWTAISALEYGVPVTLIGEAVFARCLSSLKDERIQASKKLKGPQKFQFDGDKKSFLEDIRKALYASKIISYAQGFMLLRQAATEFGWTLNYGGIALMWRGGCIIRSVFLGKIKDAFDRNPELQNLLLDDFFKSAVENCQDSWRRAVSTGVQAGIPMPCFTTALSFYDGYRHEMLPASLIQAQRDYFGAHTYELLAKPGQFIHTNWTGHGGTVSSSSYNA
Chain of Mitogen-activated protein kinase 7 (Homo sapiens) (Q13164 whole entry, looked up, the tested form may be a part): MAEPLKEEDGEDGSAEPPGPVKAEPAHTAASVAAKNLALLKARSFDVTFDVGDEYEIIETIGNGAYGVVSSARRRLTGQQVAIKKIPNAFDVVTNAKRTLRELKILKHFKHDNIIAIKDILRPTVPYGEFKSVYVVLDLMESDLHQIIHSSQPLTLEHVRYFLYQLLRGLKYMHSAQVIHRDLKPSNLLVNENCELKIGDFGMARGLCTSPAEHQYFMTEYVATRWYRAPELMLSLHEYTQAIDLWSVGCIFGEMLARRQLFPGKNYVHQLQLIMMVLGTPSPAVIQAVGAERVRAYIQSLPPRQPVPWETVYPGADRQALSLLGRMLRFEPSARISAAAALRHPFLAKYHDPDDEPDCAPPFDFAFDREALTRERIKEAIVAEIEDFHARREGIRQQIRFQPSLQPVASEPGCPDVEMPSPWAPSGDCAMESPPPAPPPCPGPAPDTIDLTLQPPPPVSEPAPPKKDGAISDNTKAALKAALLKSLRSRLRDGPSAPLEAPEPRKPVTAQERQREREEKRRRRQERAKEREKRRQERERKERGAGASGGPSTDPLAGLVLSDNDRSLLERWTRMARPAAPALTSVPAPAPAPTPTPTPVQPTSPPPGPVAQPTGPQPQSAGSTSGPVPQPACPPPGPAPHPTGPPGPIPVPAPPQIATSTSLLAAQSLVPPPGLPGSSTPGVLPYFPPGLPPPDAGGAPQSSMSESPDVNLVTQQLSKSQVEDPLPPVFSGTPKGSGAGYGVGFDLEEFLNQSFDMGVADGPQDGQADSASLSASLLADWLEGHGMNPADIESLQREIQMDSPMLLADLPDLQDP
Chain of NAD(+) hydrolase SARM1 (Homo sapiens) (Q6SZW1 whole entry, looked up, the tested form may be a part): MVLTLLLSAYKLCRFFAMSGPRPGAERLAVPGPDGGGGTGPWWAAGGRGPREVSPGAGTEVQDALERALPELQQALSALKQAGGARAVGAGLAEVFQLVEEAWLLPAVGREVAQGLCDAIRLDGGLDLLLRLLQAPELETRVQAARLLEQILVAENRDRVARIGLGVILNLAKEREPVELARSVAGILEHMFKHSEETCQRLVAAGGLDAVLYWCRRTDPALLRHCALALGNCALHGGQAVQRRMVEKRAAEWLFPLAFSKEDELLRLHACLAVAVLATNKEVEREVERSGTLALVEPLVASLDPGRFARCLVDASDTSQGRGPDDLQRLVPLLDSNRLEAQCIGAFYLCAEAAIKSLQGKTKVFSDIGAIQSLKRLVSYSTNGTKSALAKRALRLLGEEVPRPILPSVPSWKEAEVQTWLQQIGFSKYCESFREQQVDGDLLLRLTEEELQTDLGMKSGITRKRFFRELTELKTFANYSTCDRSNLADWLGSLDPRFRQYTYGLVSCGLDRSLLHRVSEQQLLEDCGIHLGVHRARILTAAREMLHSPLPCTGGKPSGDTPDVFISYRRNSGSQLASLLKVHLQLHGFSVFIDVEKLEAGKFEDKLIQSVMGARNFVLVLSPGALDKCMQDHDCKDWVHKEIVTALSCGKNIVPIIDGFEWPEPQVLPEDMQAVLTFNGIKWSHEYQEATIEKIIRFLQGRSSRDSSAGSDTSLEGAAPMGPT

For `CC(C)NCC(O)COc1cccc2ccccc12` (centres undefined), the inhibition is -12.7% in [1], -8.64% (inactive) in experiment [10] and 13.6% (inactive) in [11]. This compound returned a score in [2] of 1.12. Besides, in experiment [3], the rescue above control is -3.83. Also, the cytochrome c release ratio in experiment [4] was determined as 1.04. In experiment [5], this compound returned an inhibition of aggregation of 62.1%. The glutamate uptake change in [6] was determined as 4.46%. Also, the aggregation suppression score in experiment [7] was determined as 0.965. In experiment [8], the survival is 5.92 (inactive) and 9.92 (inactive) and 3.58 (inactive). The fluorescence ratio in experiment [9] is 1.01 (inactive). In [12], the red/green cell ratio (normalised) was 1.4 (inactive). Also, the normalised cell number is 0.94 in [12] (setting [20]) and 1.31 in experiment [12] (setting [21]). Besides, the remaining NAD in experiment [13] was 10 nM (inactive). The luciferase signal in experiment [14] is 48 AU (inactive).

`CS(=O)(=O)c1ccc(C2=C(c3ccccc3)C(=O)OC2)cc1`: in [9], the fluorescence ratio is 1.03 (inactive). Further, the inhibition in experiment [10] was 3.56% (inactive); in experiment [11], -26.3% (inactive). The red/green cell ratio (normalised) in [12] was 0.98 (inactive). Further, the normalised cell number was found to be 0.93 in experiment [12] (setting [20]) and 0.92 in experiment [12] (setting [21]). In addition, in experiment [15], the call was inactive. The z-score in experiment [16] (setting [22]) is -0.068 (inactive) and 0.18 (inactive) and -0.373 (inactive); in [16] (setting [23]) it was -0.00526 and -0.204 and -0.438; in experiment [17] it was 0.26 (inactive) and 0.525 (inactive). Moreover, the remaining NAD in experiment [13] was 10 nM (inactive). For the same compound, in [14], the luciferase signal is 192 AU (inactive).

Take `CC(=O)O[C@H]1CC[C@]2(C)C3=CC(=O)[C@@]4(C)C(C[C@@H]5OC6(OCC(C)CC6Br)C(C)[C@@H]54)C3CC[C@H]2C1` (some centres undefined): the inhibition in experiment [11] is 6.67% (inactive).

`CC[C@@H](CC[C@@H](C)[C@H]1CC[C@H]2[C@@H]3CC[C@H]4C[C@@H](O)CC[C@]4(C)[C@H]3CC[C@]12C)C(C)C`: the inhibition in [11] is -13.2% (inactive).

For the compound `C[N+]1(C)CCCC(OC(=O)C(O)(c2ccccc2)c2ccccc2)C1` (centres undefined), the inhibition in [1] is -22.1%; in [10], -3.18% (inactive); in experiment [11], -19.7% (inactive). This compound registered a score in experiment [2] of 1.26. The same compound returned a rescue above control in experiment [3] of -3.59. The cytochrome c release ratio in experiment [4] amounted to 1.17. For the same compound, the inhibition of aggregation in experiment [5] was 55%. For the same compound, in experiment [6], the glutamate uptake change is -13.3%. Also, in experiment [7], the aggregation suppression score stood at 1.44. For the same compound, the survival in experiment [8] was 8 (inactive). Besides, the fluorescence ratio in [9] is 1.02 (inactive). In addition, the red/green cell ratio (normalised) in experiment [12] was 1.05 (inactive). Moreover, the normalised cell number in [12] (setting [20]) was 1.31; in [12] (setting [21]), 1.37. The fold change in experiment [18] (setting [24]) was 0.951 (inactive) and 0.851 (inactive) and 0.901 (inactive); in experiment [18] (setting [25]), 0.965 and 1.32 and 4.07. Also, the cell count is 10300 and 8730 and 11200 in experiment [18] (setting [26]); 10800 and 10200 and 12500 in [18] (setting [27]). For the same compound, the values for the z-score in experiment [16] (setting [22]), in [16] (setting [23]) and in experiment [17] were 0.378 (inactive), 0.26 and 0.49 (inactive), respectively. The remaining NAD in experiment [13] is 10 nM (inactive). Further, the luciferase signal in experiment [14] was 36 AU (inactive).

As to `CC(=O)OCC(=O)[C@@]1(O)CC[C@H]2[C@@H]3C[C@H](C)C4=CC(=O)C=C[C@]4(C)[C@H]3[C@@H](O)C[C@@]21C`, the parasite load remaining in experiment [19] was 68.8% (inactive). In addition, the viability in experiment [19] amounted to 94.7%. Also, the fluorescence ratio in experiment [9] was 0.98 (inactive). The inhibition in experiment [10] was -2.27% (inactive); in experiment [11], 6.5% (inactive). The values for the fold change in [18] (setting [24]) and in experiment [18] (setting [25]) were 0.982 (inactive) and 1.01, respectively. Moreover, the cell count in [18] (setting [26]) was found to be 8310; in [18] (setting [27]) it was 8460. Further, the luciferase signal in [14] was 112 AU (inactive). Further, in experiment [17], the z-score was -0.46 (inactive).
